Assays:
Assay in all cases: PBM binding z-score (relative to random genomic background probes); higher = stronger binding; sequences stand for … in GC…GCGATTGACAGCGTAGAATGAAGG
[1] = tested on: FXR:RXRa (NR concentration 270 nM, RXRa partner concentration 90 nM)
Summary of the method: (§1)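 On custom Agilent 4×180K arrays, double-stranded probes with 34-nt variable regions carried direct-repeat seeds, single-nucleotide variants, half-site ablations or random human genomic background. Ligand-free nuclear receptor dimers were applied for 1 h, and binding was read with antibodies against each partner (one per run). Binding z-scores come from regression-normalized fluorescence, with the random background probes as reference.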

[2] = tested on: LXRa:RXRa (NR concentration 270 nM, RXRa partner concentration 90 nM)
Summary of the method: as §1

[3] = tested on: LXRa homodimer (NR concentration 270 nM)
Summary of the method: as §1

[4] = tested on: LXRb:RXRa (NR concentration 270 nM, RXRa partner concentration 90 nM)
Summary of the method: as §1

[5] = tested on: LXRb homodimer (NR concentration 270 nM)
Summary of the method: as §1

[6] = tested on: PPARa:RXRa (NR concentration 270 nM, RXRa partner concentration 90 nM)
Summary of the method: as §1

[7] = tested on: PPARg:RXRa (NR concentration 180 nM, RXRa partner concentration 90 nM)
Summary of the method: as §1

[8] = tested on: PPARg:RXRa 270nM:90nM, anti-RXR (NR concentration 270 nM, RXRa partner concentration 90 nM)
Summary of the method: as §1

[9] = tested on: PPARg:RXRa 30nM:10nM, anti-RXR (NR concentration 30 nM, RXRa partner concentration 10 nM)
Summary of the method: as §1

[10] = tested on: PPARg:RXRa 90nM:30nM, anti-RXR (NR concentration 90 nM, RXRa partner concentration 30 nM)
Summary of the method: as §1

[11] = tested on: PPARg:RXRa DBDmut IVT, anti-RXR (DBD mutation: RXRa K156A/R161A, NR concentration 270 nM, RXRa partner concentration 90 nM)
Summary of the method: as §1

[12] = tested on: PPARg:RXRa IVT, anti-PPARg (NR concentration 270 nM, RXRa partner concentration 90 nM)
Summary of the method: as §1

[13] = tested on: PPARg DBDmut:RXRa IVT, anti-PPARg (DBD mutation: PPARg1 K132A/R137A, NR concentration 270 nM, RXRa partner concentration 90 nM)
Summary of the method: as §1

[14] = tested on: PPARg DBDmut IVT, anti-PPARg (DBD mutation: PPARg1 K132A/R137A, NR concentration 270 nM)
Summary of the method: as §1

[15] = tested on: PPARg homodimer (NR concentration 180 nM)
Summary of the method: as §1

[16] = tested on: PXR:RXRa (NR concentration 270 nM, RXRa partner concentration 90 nM)
Summary of the method: as §1

[17] = tested on: PXR homodimer (NR concentration 270 nM)
Summary of the method: as §1

[18] = tested on: RARa:RXR (NR concentration 270 nM, RXRa partner concentration 90 nM)
Summary of the method: as §1

[19] = tested on: RARa homodimer (NR concentration 270 nM)
Summary of the method: as §1

[20] = tested on: RARb:RXRa (NR concentration 270 nM, RXRa partner concentration 90 nM)
Summary of the method: as §1

Sequence	PBM binding z-score [1]	PBM binding z-score [2]	PBM binding z-score [3]	PBM binding z-score [4]	PBM binding z-score [5]	PBM binding z-score [6]	PBM binding z-score [7]	PBM binding z-score [8]	PBM binding z-score [9]	PBM binding z-score [10]	PBM binding z-score [11]	PBM binding z-score [12]	PBM binding z-score [13]	PBM binding z-score [14]	PBM binding z-score [15]	PBM binding z-score [16]	PBM binding z-score [17]	PBM binding z-score [18]	PBM binding z-score [19]	PBM binding z-score [20]
CGAACTCGGTCATCCAGGACAGTGAATACATTGA	1.39	0.744	0.283	0.275	-0.494	0.964	1.14	0.895	0.134	0.455	3.58	2.52	0.285	0.0941	0.363	0.205	-0.0652	0.856	0.205	2.31
CCTAGTTGGTCAGGAGGTCACACGCCGGATATGA	3.62	3.32	1.92	3.15	0.554	4.05	3.59	3.92	1.69	2.84	1.84	3.74	0.471	-0.188	3.2	4.12	1.31	4.32	1.9	3.71
GCTATTAGTTGAAAGGGCAATCGAATGATTCTCG	0.568	0.562	0.189	0.633	-0.254	2.34	2.44	4.24	2.01	4.26	0.456	1	-0.234	0.628	1.15	0.658	0.0729	1.25	0.589	1.74
TAGCCAAGGTCATGGGCCAGTATACCACGCGAAC	7.33	5.41	0.809	4.45	0.229	6.11	5.96	6	2.19	4.55	1.56	3.66	0.971	1.48	2.86	4.24	0.572	4.73	0.369	5.36
ATAGAAAGGTCGAGGTGAGTATAGAGAAAGGGAA	4.25	3.22	0.369	2.75	0.952	4.36	3.26	3.43	1.67	2.2	0.449	1.99	1.74	0.872	2.34	2.55	0.613	3.6	1.71	4
TGAATGAGGTTATAAGATCAGCGAACGTTGCAAA	1.21	1.34	-0.415	0.765	-0.436	2.88	1.18	1.89	0.811	1.34	1.18	2	0.4	-0.321	-0.104	0.634	-0.373	1.33	-0.341	1.06
TCTAGTTGGTCACGGAGGTCACACACGACGGGTA	3.14	3.39	2.59	3.33	0.773	4.01	3.79	4.11	3.73	3.75	2.46	4.2	1.49	1.18	3.41	4.41	1.8	4.53	1.29	3.82

Reference: the supplement of paper PMC6555819
